Bioassay records (PubChem BioAssay)
VACV Venus inh – qHTS for Stage-Specific Inhibitors of Vaccinia Orthopoxvirus: Venus Reporter Primary qHTS; Vaccinia virus Venus reporter expression, fluorescence; Potency, µM (top dose mostly 36.5 µM), for inactives: top-dose activity change, negative = inhibition, hits mostly inhibitors; 0.46% of 330,000 active; calls by dose curve; tested in A549 cells; also: % is scaled to controls: 0 for no effect and ±100 for the full control effect; nearly all actives have a fitted effect of over 30% in size
Pf growth 96h – Primary qHTS for delayed death inhibitors of the malarial parasite plastid, 96 hour incubation; 6.9% of 320,000 active; AID 504834, 2011; P. falciparum luciferase reporter growth, 96 h; Potency, µM (top dose mostly 28.7 µM), without a hit: at the highest dose activity change, negative = inhibition, most hits filed as inhibitors; also: % is scaled to controls: 0 for no effect and ±100 for the full control effect
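P. falciparum expressing integrated firefly luciferase, in erythrocytes at 2% hematocrit, 0.05% parasitemia, incubated with compounds 96 h at 37 C, 5% CO2. Growth inhibition read as loss of luminescence; two-generation exposure targets delayed-death apicoplast inhibitors.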
Pf growth 48h – Primary qHTS for delayed death inhibitors of the malarial parasite plastid, 48 hour incubation | P. falciparum luciferase growth in erythrocytes, 48 h | Potency, µM (titrated, usually from 28.7 µM), inactives show top-dose activity change, negative = inhibition, hits mostly inhibitors | 5.9% of 310,000 active; also: % is scaled to controls: 0 for no effect and ±100 for the full control effect
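Luciferase-expressing parasites in RBCs, 2% Hct / 0.1% parasitemia final; RPMI 1640 + 0.5% Albumax; 37 C, 5% CO2, one generation; luminescence read-out, lower signal = inhibition.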
NS1 function inh – qHTS Assay for Inhibitors of Influenza NS1 Protein Function; Potency, µM (top dose mostly 46.1 µM), for inactives: top-dose activity, positive = more growth; 0.4% of 270,000 active; AID 2326, 2010; calls by dose curve; also: actives are rising curves; nearly all actives have a fitted effect of over 50% in size
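Read-out: OD600 growth recovery of NS1-expressing budding yeast. Cells grown overnight at 30C in -URA glucose medium, washed, resuspended and diluted 1:100 in 2% galactose assay medium, pH 6.0. Same strain lacking NS1 served as positive control.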
VACV mCherry inh – qHTS for Stage-Specific Inhibitors of Vaccinia Orthopoxvirus: mCherry Reporter Primary qHTS; Vaccinia virus mCherry reporter infection, fluorescence; Potency, µM (top dose mostly 36.5 µM), for inactives: top-dose activity change, negative = inhibition, usual class: inhibitors; 0.63% of 310,000 active; calls by dose curve; tested in A549 cells; also: % is scaled to controls: 0 for no effect and ±100 for the full control effect; nearly all actives have a fitted effect of over 35% in size
HCV inh – qHTS Assay for Inhibitors of Hepatitis C Virus (HCV); Huh7.5.1 HCVcc-Cre infection, luciferase reporter, 44 h; 3.4% of 340,000 active; AID 651820, 2012; Potency, µM (series often up to 41.8 µM), for inactives: at the top dose activity change, negative = inhibition, actives largely listed as inhibitors; also: % is scaled to controls: 0 for no effect and ±100 for the full control effect
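Compounds are dispensed onto cells plated 4 h earlier at 1,000 per well, with HCVcc-Cre virus (about 0.5 moi) added next. Following 44 h of culture, luminescent signal is measured for 15 sec after 15 min with substrate at room temperature.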
An asterisk follows results filed as active; i = inactive; u = inconclusive; x = not tested or not shown; [ ] = another dose, or the depositor's remark. Sampled rows, rich in hits. Any-hit rate of the full collection: about 11%. Unless noted, calls follow the shape of the dose curve; as a rule, active = well fitted inhibition curve with a large enough effect; inconclusive = small, poorly fitted or top-dose-only effect, or another doubt; inactive = no such curve, though single readings can be large or run the other way. Potency is read from the fitted curve at half-maximal effect.

SMILES | VACV Venus inh | Pf growth 96h | Pf growth 48h | NS1 function inh | VACV mCherry inh | HCV inh
CCOc1ccc2ccccc2c1CNCCCN1CCOCC1 | -17% | x | x | x | -5% | x
CCCCN(CCCNC(=O)c1cc(Nc2ccc(OC)c(OC)c2)nc2ccccc12)c1ccccc1 | -2% | x | x | x | -1% | x
c1ccc2nc(-c3ccc(N4CCOCC4)cc3)ccc2c1 | x | 105% | 69% | 8% | x | u
C=CCn1c(-c2ccc(S(=O)(=O)N3CCOCC3)cc2)csc1=Nc1ccccc1 | -22% | 12µM* | u | 9% | x | -3%
O=C(Cc1cccc2ccccc12)N/N=C/c1ccncc1 | -10% | 10µM* | 0% | -4% | -1% | -6%
O=C(CCN1CCOCC1)NNC(=O)Nc1cccc(C(F)(F)F)c1 | -27% | 10µM* | 5% | -1% | u | 18%
COc1ccccc1NC(=O)Cc1csc(NC(=O)c2ccccc2)n1 | x | -18% | 12% | -3% | x | 7.1µM*
COc1ccc(C2CC(=O)N(CC(=O)Nc3ccc(C(F)(F)F)cc3)c3ccccc3S2)cc1 (configuration not stated) | -13% | x | x | x | -20% | x
CCOC(=O)c1c(C)[nH]c(C)c1C(=O)CSc1nc2ccccc2c(=O)n1-c1ccccc1C | u | u | 10µM* | 8% | -15% | u
CCOc1ccc(S(=O)(=O)Nc2nc3ccccc3nc2Cl)cc1 | x | 25% | 24% | -39% | x | -9%
CC(C)C(NS(=O)(=O)c1ccc2c(c1)C(C)(C)C(=O)N2C)C(=O)NCc1ccc(F)cc1 (configuration not stated) | x | u | 3% | -12% | x | 3%
Cc1ccccc1N=C1NC(=O)/C(=C/c2cccn2C)S1 | x | -17% | u | -3% | x | -15%
CCCN1CCN(CCCNC(=O)c2ccc3nc(N4CCC(C)CC4)sc3c2)CC1 | -3% | u | 4% | -7% | i | 11µM*
CC(C)CCNC(=O)c1sc2ccc(S(=O)(=O)N3CCCCC3)cc2c1N | u | 0% | 13µM* | u | u | u
COc1cccc(C(=O)C[n+]2cccc3cc(OC)ccc32)c1 | x | u | 10µM* | x | x | 12%
COc1ccc(NC(=O)CCC(=O)OCC(=O)c2ccc(Oc3ccc([N+](=O)[O-])cc3)cc2)cc1 | -5% | 9.3µM* | 9% | 9% | -12% | -2%
COc1ccc(NC(=O)C(=O)N/N=C(\C)CC(=O)Nc2cc(C)ccn2)c(OC)c1 | -9% | 32% | 19% | 7% | -20% | 9%
CO[C@H]1C[C@@H]2CC[C@@H](C)[C@@](O)(O2)C(=O)C(=O)N2CCCC[C@H]2C(=O)O[C@H]([C@H](C)C[C@@H]2CC[C@@H](OC(=O)C(C)(CO)CO)[C@H](OC)C2)CC(=O)[C@H](C)/C=C(\C)[C@@H](O)[C@@H](OC)C(=O)[C@H](C)C[C@H](C)/C=C/C=C/C=C/1C | x | -15% | 13% | x | x | x
CC1(C)S/C(=N/N=C/c2cccs2)NC1=O | -8% | u | u | 1% | i | 9%
CC(C)CCn1c(CN2CCN(Cc3ccccc3)CC2)nc2c1c(=O)n(C)c(=O)n2C | x | u | 4.7µM* | -6% | x | -28%
O=C1c2oc3ccc(F)cc3c(=O)c2C(c2ccccc2)N1CC1CCCO1 (configuration not stated) | x | 5% | 25% | -20% | x | -9%
CC[C@@]12CCCN3CCc4c(n(c5ccccc45)C(=O)C1)[C@H]32 | x | 6.4µM* | u | 3% | x | x
Cc1ccnc(NC(=O)CCC2COc3ccccc3O2)c1 (configuration not stated) | u | x | 24% | -5% | x | 5%
CC(=O)NC1(C(F)(F)F)C(=O)Nc2c1c(=O)n(C)c(=O)n2C (configuration not stated) | -1% | 30% | 12% | 3% | -8% | 22%
Cc1cc(/C=N\NC(=O)COc2cccc3cccnc23)c(C)n1-c1ccccc1 | x | 6.6µM* | u | 7% | x | u
SMILES | VACV Venus inh | Pf growth 96h | Pf growth 48h | NS1 function inh | VACV mCherry inh | HCV inh
Cc1ccc(C)c(OCC(=O)Nc2ccc(C(=O)O)cc2NC(=O)COc2cc(C)ccc2C)c1 | -7% | 8% | 33% | 14% | -2% | -1%
Cc1c(C)n(C(=O)CSc2nc3ccccc3[nH]2)c2ccccc12 | -5% | -10% | x | -2% | -11% | 23%
Nc1cc(OC(=O)c2cccs2)nn1S(=O)(=O)c1ccccc1 | -23% | u | 4% | -3% | -28% | 18%
COc1ccc(CC(=O)NCc2cccc(CNC(=O)Cc3ccc(OC)c(OC)c3)c2)cc1OC | x | 8.3µM* | -17% | 0% | x | -2%
CCCCC(=O)Nc1nnc(C2=COCCO2)o1 | -1% | -37%[1.15 µM] | -42%[1.15 µM] | 2% | 8% | 20%
CC(=O)OCC(=O)[C@@]1(O)CCC2C3CCC4=CC(=O)CC[C@]4(C)C3=CC[C@@]21C (some centres not stated) | x | -29% | 5% | x | x | x
CCn1c(NC(=O)C(C)C)c(-c2ccccc2)c(=O)c2ccccc21 | x | 3% | u | 1% | x | 8%
O=C(Nc1cccc(S(=O)(=O)N2CCOCC2)c1)[C@@H]1CCCN1S(=O)(=O)c1ccc(Cl)cc1 | -17% | 1.9µM* | u | 12% | -14% | u
CC(C)c1cccc(-c2ccc3c(c2)S(=O)(=O)c2cccc(C(=O)NCc4ccccc4)c2C3=O)c1 | u | x | x | x | -15% | 7%
C[C@H](O)[C@@H]1C(=O)N2CCc3c([nH]c4ccccc34)[C@@H]2C[C@@H]1N(C)C(=O)Nc1cc(Cl)cc(Cl)c1 | u | x | x | x | 13µM* | x
COC(=O)c1ccccc1NC(=O)N1CCN(S(=O)(=O)c2ccc(Cl)cc2)CC1 | -19% | u | u | -35% | u | 1%
O=C1C2=C(Nc3ccccc3SC2c2ccco2)c2ccccc21 (configuration not stated) | -1% | 6% | 0.33µM* | -55% | x | u
COc1ccc(C(CNC(=O)COc2cc(C)c(Cl)c(C)c2)N2CCCCC2)cc1 (configuration not stated) | -19% | 10% | u | -1% | -13% | u
CCOc1ccc(CN(C)CC(=O)Nc2cccc(S(=O)(=O)N(C)c3ccccc3)c2)cc1 | -4% | u | -15% | x | i | -17%
